In PubChem BioAssay (Tox21):
A number with no mark means an inactive call. Active and inactive are the calls of the source. Calls come from the whole dose curve; as a rule, active = well fitted curve in the direction sought with a large enough effect in the repeat runs; inconclusive = weak or mixed curves; inactive = flat fitted curve, though single readings scatter.
% is set by controls: 0 for no effect and ±100 for the full control effect.

Assay: qHTS assay to test for compound auto fluorescence at 535 nm (green) in HEK293 cell free culture (AID 720682)
Conditions: cell-free medium, green autofluorescence 485/535 nm, active compounds read high; series mostly up to 91.3 µM; activity change: at the top concentration
From the text: U.S. Tox21 Program National Center for Advancing Translational Sciences [NCATS] NIH Chemical Genomics Center [NCGC] U.S. Environmental Protection Agency [EPA] National Institutes of Environmental Health Sciences [NIEHS] National Toxicology Program [NTP] U.S. Food and Drug Administration [FDA] Tox21 Assay Overview: Compound auto fluorescence often interferes with screening of the compound library against various biological targets and signaling pathways. Some of these compounds may have fluorophoric properties. Such properties may interfere with the assay outputs resulting in false positives and/or negatives. To decrease such complications and ensure the compound activities are relevant in terms of biological response, the Tox21 10K compound library was screened for auto fluorescence. From the fluorophores used as reporter signals in our screening assays, the auto fluorescence equivalencies of compounds against three fluorophores have been evaluated: Triamterene, Fluorescein and Rose Bengal sodium for blue, green and red fluorescence, respectively. The fluorescence intensities were measured using Excitation/Emission wavelengths at 405/460nm, 485/535nm and 540/590nm for blue, green and red labels, respectively. This assay includes the green fluorescence data.
Tox21 Assay Protocol Summary: 5 uL of culture medium (DMEM containing 10% FBS) per well was dispensed into black wall/clear bottom 1536-well plates using a Multidrop Combi Dispenser (ThermoFisher Scientific, Waltham, MA). After 23 nL compound or DMSO vehicle was transferred into assay plate by a pintool work station (Kalypsys, San Diego, CA), fluorescence intensities in the assay plates were measured by an Envision (PerkinElmer, Shelton, CT) plate reader using three labels for measuring blue, green and red fluorescence at […] 460, 535 and 590nm respectively.
With `O=C1OC[C@H](Cc2cccc(O)c2)[C@H]1Cc1cccc(O)c1` the “activity change” value was 0.0091% [at 46 µM]. In the case of `O=C(NS(=O)(=O)/C=C/c1ccccc1)c1ccc(F)cc1Cl`, the “activity change” value is reported as -0.105%. For `CO[C@@H]1[C@@H](OC)[C@H](C)[C@@](O)(CC(=O)O)O[C@H]1[C@H](C)[C@H]1O[C@@]2(CC[C@@](C)([C@H]3CC[C@@](C)([C@@H]4O[C@@H]([C@H]5O[C@](C)(O)[C@H](C)C[C@@H]5C)C[C@@H]4OC4C[C@H](OC)[C@@H](OC)[C@H](C)O4)O3)O2)C[C@H](O)[C@H]1C` (stereo not given in full), the “activity change” value was -0.0521% [at 46 µM]. With `CC(=O)OCC1=C(C(=O)O)N2C(=O)[C@@H](NC(=O)CSc3ccncc3)[C@H]2SC1` the “activity change” value was -0.064% [at 46 µM]. For `CN1C(CSCC(F)(F)F)Nc2cc(Cl)c(S(N)(=O)=O)cc2S1(=O)=O` (stereo not given), the “activity change” value was 0.0063% [at 46 µM]. For `O=S(=O)(O)CO`, the “activity change” value was -0.0784%. For `CCN(CC)c1ccc(C(=C2C=CC(=[N+](CC)CC)C=C2)c2ccc(S(=O)(=O)O)cc2S(=O)(=O)[O-])cc1`, the “activity change” value was -0.685%. In the case of `CC1CCc2nccnc21` (stereo not given), the “activity change” value is reported as 0.0581%. With `CC(C)(C)C(O)/C=C/c1ccc2c(c1)OCO2` (stereo not given) the “activity change” value was -0.0436% [at 46 µM]. With `CCN(CC)c1cccc(O)c1` the “activity change” value was 0.288% [at 95.7 µM]. In the case of `CC1CCC(C(C)CS)CC1S` (stereo not given), the “activity change” value is reported as 0.0004%. For `O=C(O)CCS`, the “activity change” value was 0.0992% [at 95.7 µM]. For `CCOC(=O)c1ccc(NC(=O)CN2CCCCC2)cc1`, the “activity change” value was 0.0215% [at 46 µM]. In the case of `CSCC[C@H](NC(=O)[C@H](Cc1c[nH]c2ccccc12)NC(=O)CCNC(=O)OC(C)(C)C)C(=O)N[C@@H](CC(=O)O)C(=O)N[C@@H](Cc1ccccc1)C(N)=O`, the “activity change” value is reported as -0.157% [at 46 µM]. For `CNS(=O)(=O)c1cc(C(=O)N2CCC(CCN3C4CCC3CC(n3c(C)nc5ccccc53)C4)(c3cccc(F)c3)CC2)c(Cl)cc1F` (stereo not given), the “activity change” value was 0.0834%. With `CCNc1nc(N)nc(Cl)n1` the “activity change” value was -0.0298%. With `SCCc1cnccn1` the “activity change” value was -0.0394%. Molecule `COc1cc(NC(C)CCCN)c2ncccc2c1` (stereo not given) has an activity change of 0.0005% [at 18.6 µM]. In the case of `CCCCCCCC(=O)OCCCCCC`, the “activity change” value is reported as 6.3e-05%. With `OCC(CO)n1cnc(-c2ccc(F)cc2)c1-c1ccnc(Oc2ccccc2)n1` the “activity change” value was 0.0164%. With `CC1CCCO1` (stereo not given) the “activity change” value was 0.111%. For `CC[C@H]1OC(=O)[C@H](C)[C@@H](O[C@H]2C[C@@](C)(OC)[C@@H](O)[C@H](C)O2)[C@H](C)[C@@H](O[C@@H]2O[C@H](C)C[C@H](N(C)C)[C@H]2O)[C@](C)(O)C[C@@H](C)CN(C)[C@H](C)[C@@H](O)[C@]1(C)O`, the outcome was “inactive”. With `CCc1ccc(C)cc1` the “activity change” value was 0.126%. For `CCN(CC)CCNC(=O)c1cc(Cl)c(N)cc1OC`, the “activity change” value was 0.0329% [at 46 µM]. For `CC(CCc1ccc(O)cc1)NCCc1ccc(O)c(O)c1` (stereo not given), the “activity change” value was 0.0445% [at 46 µM]. With `CC(C)(O)c1coc(S(=O)(=O)NC(=O)Nc2c3c(cc4c2CCC4)CCC3)c1` the “activity change” value was -0.0222%. With `CC(C)OC(=O)c1ccccc1C(=O)OC(C)C` the “activity change” value was 0.142%. In the case of `O=c1[nH]c2cc(C(F)(F)F)c(N3CCOCC3)cc2n(CP(=O)(O)O)c1=O`, the “activity change” value is reported as -0.099% [at 46 µM]. In the case of `CCC(CO)(CO)CO`, the “activity change” value is reported as 0.0509% [at 95.7 µM]. In the case of `C=CC(=O)O`, the outcome is reported as “inactive”. With `Cc1cc([N+](=O)[O-])ccc1N` the “activity change” value was 0.0599%. With `CC1CCCC(=O)C1=O` (stereo not given) the “activity change” value was -0.0861%. With `CN(C)CC/C=C1\c2ccccc2Sc2ccc(Cl)cc21` the “activity change” value was -0.255% [at 46 µM]. For `Cc1cn([C@H]2C[C@H](F)[C@@H](CO)O2)c(=O)[nH]c1=O`, the “activity change” value was -0.0557% [at 46 µM]. With `CCN(Cc1cccc(S(=O)(=O)O)c1)c1ccc(C(=C2C=CC(=[N+](CC)Cc3cccc(S(=O)(=O)O)c3)C=C2)c2ccccc2S(=O)(=O)[O-])cc1` the “activity change” value was -0.0401%. For `CNC1CCCN(c2c(F)cc3c(=O)c(C(=O)O)cn(C4CC4)c3c2OC)C1` (stereo not given), the “activity change” value was -0.0685% [at 46 µM]. For `Cc1ccc2c(c1)CCCN2`, the “activity change” value was 0.0079%. With `CCOC(=O)c1c(N)sc2c1CCN(Cc1ccccc1)C2` the “activity change” value was 0.122% [at 46 µM]. With `[Cl][Nd]([Cl])[Cl]` the “activity change” value was 0.0044%. In the case of `COc1ccc(N)c([N+](=O)[O-])c1`, the “activity change” value is reported as 0.0082%.
